The list is not random: actives were taken first. Their share in the collection is about 1.2%.
GSH bead fluor: compound fluorescence on glutathione beads, profiling panel, artefact control, biophysical, 488/530 nm, flow cytometry; GSH beads flow cytometry, compound fluorescence 488/530 nm; stronger effect = higher value; fluorescence (KMESF) at 10 µM; hit rate 0.25% among 190,000; AID 1776, 2009; in the data active means fluorescence above about 89;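 further: glutathione beads carrying GST-tagged Bcl family fusion proteins plus one bare bead set; values are compound well signal with DMSO vehicle wells as background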
RGS4-Gao reg: modulators of RGS4 binding to Galphao, primary screen, biochemical, multiplexed bead flow cytometry. Guanine nucleotide-binding protein G(o) subunit alpha (Homo sapiens), P09471. actives lie on both sides. hit rate 0.33% among 220,000. binding response (% of control), % at 10 µM; in the data active means binding response below about 49% or above about 150%; inactive means in between;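 further: fluorescent Galphao activated with aluminum fluoride binding bead-coupled RGS4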
RGS8-Gao reg: RGS8-Galphao binding modulators, primary screen, biochemical, multiplexed bead flow cytometry; Guanine nucleotide-binding protein G(o) subunit alpha (Homo sapiens), P09471; actives lie on both sides; response (percent of control binding), % at 10 µM; hit rate 0.34% among 220,000; AID 1423, 2008; in the data active means response below about 60% or above about 140%; inactive means in between;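 further: Galphao activated as the GDP aluminium fluoride complex binding bead-coupled RGS8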
Avidin bead fluor: green autofluorescence of compounds with avidin beads – biophysical, 488/530 nm, flow cytometry, artefact control, profiling panel; compound fluorescence 488/530 nm; stronger effect = higher value; hit rate 0.38% among 220,000; fluorescence (KMESF) at 10 µM; in the data active means fluorescence above about 47
RGS7-Gao reg: RGS7-Galphao binding modulators, primary screen, biochemical, multiplexed bead flow cytometry; Guanine nucleotide-binding protein G(o) subunit alpha (Homo sapiens), P09471; actives lie on both sides; binding response (% of control), % at 10 µM; hit rate 0.35% among 220,000; in the data active means binding response below about 49% or above about 150%; inconclusive means no clear call, values can overlap the other calls; inactive means in between;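 further: fluorescent Galphao held in activated GDP-AlF4 state binding bead-coupled RGS7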
RGS16-Gao: modulators of RGS16 binding to Galphao, primary screen, biochemical, human proteins, multiplexed bead flow cytometry; binding response (% of control), % at 10 µM; bead-based flow cytometry RGS16-Galphao binding, fluorescence; actives lie on both sides; Regulator of G-protein signaling 16 (Homo sapiens) + Guanine nucleotide-binding protein …; hit rate 0.38% among 220,000; AID 1441, 2008;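 further: Galphao activated by GDP with aluminum fluoride before binding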
Target sequence (O15492 whole entry, looked up): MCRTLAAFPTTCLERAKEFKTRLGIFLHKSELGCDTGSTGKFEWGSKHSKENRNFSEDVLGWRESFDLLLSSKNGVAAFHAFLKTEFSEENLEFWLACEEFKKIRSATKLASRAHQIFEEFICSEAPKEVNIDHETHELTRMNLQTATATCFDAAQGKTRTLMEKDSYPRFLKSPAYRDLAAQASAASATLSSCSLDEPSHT
Target sequence (P09471 whole entry, looked up): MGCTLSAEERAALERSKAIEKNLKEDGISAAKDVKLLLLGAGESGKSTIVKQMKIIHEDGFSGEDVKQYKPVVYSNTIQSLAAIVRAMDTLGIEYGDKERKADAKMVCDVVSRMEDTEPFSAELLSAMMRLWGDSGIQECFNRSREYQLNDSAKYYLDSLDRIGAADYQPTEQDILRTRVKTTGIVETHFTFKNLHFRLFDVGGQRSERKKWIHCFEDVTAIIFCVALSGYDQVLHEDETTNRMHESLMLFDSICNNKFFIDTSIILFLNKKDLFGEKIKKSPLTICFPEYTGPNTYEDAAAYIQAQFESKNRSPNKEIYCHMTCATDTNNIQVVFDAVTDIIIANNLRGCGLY
RGS4-Gao HTS: modulators of RGS–Galpha-o binding, primary screen, biochemical, multiplexed beads, flow cytometry, RGS4/7/8/16/19; shares compounds with RGS16-Gao; multiplexed bead flow cytometry; RGS4–Galpha-o binding response, % at 10 µM; hit rate 99% among 1,600;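 further: fluorescently labeled Galpha-o bound to GDP with aluminium fluoride binding biotinylated RGS beads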
Avidin counter: disruption of biotin probe capture by avidin, counter-screen for RGS protein interaction modulators, biochemical, flow cytometry, bead-based; shares compounds with RGS16-Gao; streptavidin beads, fluorescein-biotin binding; inhibition, % at 10 µM; 1,700 tested, under 10 active; AID 1783, 2009;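 active means inhibition above 50%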;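 further: median green fluorescence of gated singlet beads compared with DMSO control wells; 0% = DMSO wells and 100% = complete loss of bead fluorescence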
RGS8-Gao single: RGS8-Galphao binding modulators, confirmation, biochemical, multiplexed bead flow cytometry, single concentration; bead-based flow cytometry RGS8-Galphao binding, fluorescence; actives lie on both sides; hit rate 3% among 1,700; shares compounds with RGS16-Gao; binding response (% of control), % at 10 µM; AID 1836, 2009; in the data active means binding response below about 72% or above about 130%; inactive means in between;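 further: Galphao activated as GDP AlF4 complex before binding bead RGS8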
RGS7-Gao single: RGS7-Galphao binding modulators, confirmation, biochemical, multiplexed bead flow cytometry, single concentration. shares compounds with RGS16-Gao. bead-based flow cytometry RGS7-Galphao binding; actives lie on both sides. response (percent of control binding), % at 10 µM. hit rate 7.8% among 1,700. AID 1837, 2009; in the data active means response below about 75% or above about 130%; inactive means in between;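 further: fluorescent Galphao activated with GDP and aluminum fluoride binding bead-coupled RGS7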
RGS16-Gao conf: modulators of RGS16-Galphao protein binding, confirmation, biochemical, single concentration, multiplexed bead flow cytometry | shares compounds with RGS16-Gao | bead-based flow cytometry; actives lie on both sides | response (% of control binding), % at 10 µM | hit rate 4% among 1,700 | AID 1838, 2009; in the data active means response below about 74% or above about 130%; inactive means in between;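 further: Galphao activated as the GDP aluminium fluoride complex binding bead-coupled RGS16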
RGS4-Gao confirm: modulators of RGS4-Galphao protein binding, confirmation, biochemical, single concentration, multiplexed bead flow cytometry; hit rate 4% among 1,700; binding response (% of control), % at 10 µM; shares compounds with RGS16-Gao; actives lie on both sides; in the data active means binding response below about 74% or above about 130%; inactive means in between
RGS19-Gao single: regulators of RGS19-Galphao binding, confirmation, biochemical, single point, multiplexed bead flow cytometry | shares compounds with RGS16-Gao | AID 1841, 2009 | response (percent of control binding), % at 10 µM | bead-based flow cytometry RGS19-Galphao binding; actives lie on both sides | hit rate 5% among 1,700; in the data active means response below about 50% or above about 160%; inactive means in between;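 further: 100% = no compound control and 0% = blank background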
Starred values were filed as active, the others as inactive; ? = inconclusive; / = not tested or not shown; [ ] = another dose, or the depositor's remark. Unless noted, how the calls were made is not given here.

SMILES | GSH bead fluor | RGS4-Gao reg | RGS8-Gao reg | Avidin bead fluor | RGS7-Gao reg | RGS16-Gao | Avidin counter | RGS8-Gao single | RGS7-Gao single | RGS16-Gao conf | RGS4-Gao confirm | RGS19-Gao single | others
CCC(=O)Nc1cc(ON=C(C)C)cc([N+](=O)[O-])c1 | 14 | -40* | 34* | -2 | -15* | 39 | -2 | 99 | 99 | 101 | 98 | 102
Cc1ccc2nc(-c3ccc(NC(=O)CNC4CC4)cc3)sc2c1 | 21 | 108 | 91 | 101* | 217*[activator] | 83 | 0 | 98 | 95 | 97 | 97 | 91 | RGS4-Gao HTS=108*
CCN1c2ccc(S(=O)(=O)N3CCOCC3)cc2N(Cc2ccc(OC)cc2)C1C (stereo unspecified) | 11 | 48* | 59* | 16 | 50* | 50 | 0 | 100 | 96 | 95 | 97 | 96
O=C(CN1CCOCCOCCOCCOCC1)Nc1ccccc1 | 17 | 98 | 98 | 19 | 97 | 96 | / | / | / | / | / | /
Cc1[nH]n(-c2ccccc2)c(=O)c1C=Nc1ccc(S(=O)(=O)N=C(N)N)cc1 | / | 103 | 99 | 9 | ? | 101 | / | / | / | / | / | /
O=Cc1ccc(O)c(O)c1 | 19 | 84 | 88 | 7 | 82 | 83 | / | / | / | / | / | /
CCOc1ccc(C2NC(=O)NC(C)=C2C(=O)OC)cc1C (stereo unspecified) | 29 | / | / | / | / | / | 2 | 102 | 100 | 101 | 104 | 95
CC(=O)NNc1cc(N2CCOCC2)nc(N2CCOCC2)n1 | 16 | 104 | 101 | 9 | ? | 101 | / | / | / | / | / | /
O=C(CN1CCN(c2ccccc2F)CC1)NC(=O)NCc1ccco1 | 17 | 95 | 99 | 8 | 98 | 98 | / | / | / | / | / | /
Cn1c(NNC(=O)C2CCCCC2)cc(=O)n(C)c1=O | 15 | 102 | 100 | 13 | 104 | 103 | / | / | / | / | / | /
CCOC(CCc1c(C)nc(NC(C)=O)[nH]c1=O)OCC | / | 102 | 98 | 6 | ? | 103 | / | / | / | / | / | /
NC(=S)N/N=C1\CC(n2nnn(-c3cccc(Cl)c3)c2=S)C2COC1O2 (stereo unspecified) | 15 | 101 | 103 | 11 | 99 | 103 | / | / | / | / | / | /
COC(=O)c1c(NC(=O)COC(=O)CCS(=O)(=O)c2ccc(C)cc2)sc(C)c1C | 9 | 92 | 106 | 3 | 83 | 255*[activator] | 1 | 104 | 139*[activator] | 115 | 118 | 160*[activator] | RGS4-Gao HTS=92*

Assay outcomes from PubChem.
